40 compounds from PubChem BioAssay (Tox21) can be followed below.

Records with an inconclusive call do not appear. Unmarked numbers belong to inactive results. Activity calls are given as the source filed them. Calls follow the shape of the dose curve; as a rule, active = well fitted activation curve with a large enough effect in the repeat runs; inconclusive = weak or mixed curves; inactive = flat fitted curve, though single readings scatter.
% is scaled to controls: 0 for no effect and ±100 for the full control effect; potency is read from the fitted curve at half-maximal effect.

This assay in a line: A CellTox Green Cytotoxicity Assay to monitor cytotoxicity in HEK293 cells - 16 hour (AID 1224888). Also: nearly all actives have a fitted effect of over 35% in size. Conditions: CellTox Green fluorescence; series mostly up to 76.8 µM; activity change: at the top concentration. From the text:
National Center for Advancing Translational Sciences [NCATS]
NIH Chemical Genomics Center [NCGC]
U.S. Environmental Protection Agency [EPA]
National Institutes of Environmental Health Sciences [NIEHS]
National Toxicology Program [NTP]
Cell-based models are critical for drug discovery. Determining the natural cytotoxic effects resulting from test compounds is an essential research activity. A CellTox Green Cytotoxicity Assay to monitor cytotoxicity in real time of continues cell culture during 40 hours of the compound treatment was used to screen Tox21 10K library compounds in Hek293 cells. CellTox Green Cytotoxicity Assay is a nonlytic, homogeneous, biofluorescent method to measure cytotoxicity in cell culture after experimental manipulation. The assay system uses a proprietary asymmetric cyanine dye that is excluded from viable cells but preferentially stains the dead cell's DNA. […] Viable cells produce no appreciable increases in fluorescence. Therefore, the fluorescence signal produced by the binding interaction with dead cell DNA is proportional to cytotoxicity.
The mixture of Hek293 cell suspension and reagents were dispensed at 600cells/6 ul/well in 1536-well tissue culture treated black solid bottom plates using a Multidrop dispenser. After the assay plates were incubated at a 37 C/5% CO2 incubator for 5 hours, 23 nL of compounds dissolved in DMSO, positive and negative controls was transferred to the assay plate by a pintool work station. The plates were incubated at 37 C for 40 hours. The fluorescence intensity were measured at 0h, 8h, 16h, 24h, 32h and 40h time points using ViewLux plate reader during compound treatment.
For the compound `CC(C(=O)c1ccccc1)N(C)C` (stereo not given), the “activity change” value is 2.21% [at 35.3 µM, stronger effect = higher value].

On to `CCCCCCI`, for which the “activity change” value is 13.8%.

On to `CCNc1nc(NC(C)C)nc(OC)n1`, for which the “activity change” value is -14.7%.

`CC(=O)Nc1cc([As](=O)(O)O)ccc1O`: the “activity change” value was -7.02% [at 35.3 µM, stronger effect = higher value].

On to `N#CCCC#N`, for which the “activity change” value is -3.35%.

For the compound `CC(C)[N+](=O)[O-]`, the “activity change” value was 0.216%.

Take `O=C(Cc1ccccc1)OCc1ccccc1`: the “activity change” value is 20.5%.

For `CCCCc1ccc(O)cc1`, the “activity change” value is 8.72%.

With `CCC/C(=N\OCC)C1=C(O)CC(CC(C)SCC)CC1=O` (stereo not given), the “activity change” value is -0.766%.

For the compound `CCC(Cl)[N+](=O)[O-]` (stereo not given), the “activity change” value is 3.59%.

In the case of `CCC(C)(C)c1cc(-n2nc3ccccc3n2)c(O)c(C(C)(C)CC)c1`, the “activity change” value is -8.84%.

Consider `C=C(C)CN(CC)c1c([N+](=O)[O-])cc(C(F)(F)F)cc1[N+](=O)[O-]`, for which the “activity change” value was -11.5%.

As to `COc1cc(OC)nc(Sc2cccc(Cl)c2C(=O)O)n1`, the “activity change” value is -5.17%.

On to `CC(C=O)Cc1ccc2c(c1)OCO2` (stereo not given), for which the “activity change” value is -9.37%.

As for `O=CNC(N1CCN(C(NC=O)C(Cl)(Cl)Cl)CC1)C(Cl)(Cl)Cl` (stereo not given), the “activity change” value was -8.34%.

Turning to `CC(C)COP(=O)(OCC(C)C)OCC(C)C`, the “activity change” value was 0.579%.

Turning to `c1cc[c]([Hg][c]2ccccc2)cc1`, the “activity change” value was 24.8%.

`CN/C(=N\[N+](=O)[O-])NCC1CCOC1` (stereo not given): the “activity change” value is 2.57%.

Consider `ClC(Cl)C(Cl)Cl`, for which the “activity change” value was -0.591%.

Regarding `NC(=O)c1cc([N+](=O)[O-])cc([N+](=O)[O-])c1`, the “activity change” value was 14% [at 35.3 µM, stronger effect = higher value].

Regarding `Nc1cc(Cl)ccc1O`, the “activity change” value is -9.92%.

As to `COC(=O)c1ccccc1S(=O)(=O)NC(=O)Nc1nc(C)cc(C)n1`, the “activity change” value is 0.401%.

For the compound `CC(C1CC1)C(O)(Cn1cncn1)c1ccc(Cl)cc1` (stereo not given), the “activity change” value was 0.507%.

For the compound `O=[N+]([O-])c1cc(Cl)c(Cl)c(Cl)c1`, the Potency is 21.7 µM (active).

With `CCCSP(=O)(OCC)Oc1ccc(Br)cc1Cl` (stereo not given), the “activity change” value was 3.29% [at 35.3 µM, stronger effect = higher value].

With `CC(C)NCC(O)c1ccc(N)c(C#N)c1` (stereo not given), the “activity change” value is 2.96% [at 35.3 µM, stronger effect = higher value].

For `C[C@]12CC[C@H]3[C@@H](CCC4=CC(=O)CC[C@@]43C)[C@@H]1CC[C@@H]2C(=O)O`, the “activity change” value is -1.79% [at 35.3 µM, stronger effect = higher value].

Regarding `C(CCOCC1CO1)COCC1CO1` (stereo not given), the “activity change” value was -0.0163%.

For the compound `Fc1ccc(C2(Cn3cncn3)OC2c2ccccc2Cl)cc1` (stereo not given), the “activity change” value is 8.32%.

Consider `COc1cc(OC)nc(NC(=O)NS(=O)(=O)c2ncccc2OCC(F)(F)F)n1`, for which the “activity change” value was 2.16%.

On to `CNNC`, for which the “activity change” value is 11.3%.

For the compound `CCCCC(=O)Cl`, the “activity change” value was -0.18%.

Take `CCCSC(=O)Cl`: the “activity change” value was 2.07%.

Regarding `ClC(Br)Br`, the “activity change” value is 2.38%.

For `COc1cc(OC)nc(Oc2cccc(Oc3nc(OC)cc(OC)n3)c2C(=O)O)n1`, the “activity change” value is -8.64%.

Turning to `CC(=O)[C@H]1CC[C@H]2[C@@H]3CC[C@H]4C[C@H](O)CC[C@]4(C)[C@H]3C(=O)C[C@]12C`, the “activity change” value is -2.9% [at 35.3 µM, stronger effect = higher value].

On to `CCOP(=S)(OCC)SCSP(=S)(OCC)OCC`, for which the “activity change” value was -9.98%.

For the compound `O=S(=O)(O)C(F)(F)C(F)(F)C(F)(F)C(F)(F)C(F)(F)C(F)(F)F`, the “activity change” value is 2.51%.

Turning to `OCCSCSCCO`, the “activity change” value is -1.79%.

For `ClC(Cl)(Cl)C(Cl)(Cl)Cl`, the “activity change” value is -3.3%.
